Screening results as filed in PubChem.
The list is not random: actives were taken first. Their share in the collection is about 1.3%.
AGP1-GFP MLPCN = modulators of AGP1-GFP expression in yeast TOR pathway, primary screen, cell-based, multiplex flow cytometry, S. cerevisiae, MLPCN library; 3 h; GFP as percent of DMSO wells; GFP response vs DMSO, % at 10 µM; hit rate 0.02% among 320,000;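 active means GFP response relative to DMSO above a set limit, near screen average plus 3 SD, cut at about 150% in these data; inconclusive means fewer than 70 cells counted for the yeast strain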;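 further: median GFP channel fluorescence of the gated AGP1 strain per well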
MEP2 TOR yeast = modulators of MEP2-GFP levels in yeast, primary screen, S. cerevisiae, multiplex flow cytometry, MLPCN library; S. cerevisiae MEP2-GFP strain, 3 h; 100% = DMSO control level; GFP response vs DMSO, % at 10 µM; hit rate 0.51% among 330,000;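 active means GFP response versus DMSO above a set limit, roughly screen mean plus 3 SD, cut at about 180% in these data; inconclusive means fewer than 70 cells counted for a yeast strain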;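 further: median GFP fluorescence of the barcode-gated MEP2-GFP cells per well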
Efflux pump inh = inhibitors of Candida efflux pumps in yeast, primary screen, S. cerevisiae, Nile Red, multiplex. inhibition, % at 10 µM. S. cerevisiae Candida pump triplex. AID 485275, 2010. hit rate 0.44% among 330,000;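 active means plate passing quality check with inhibition over a set limit, or well fluorescence over plate mean plus 4 SD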;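 further: Nile Red retained in pooled yeast measured as flow cytometry median fluorescence; 0% = buffer negative control and 100% = Enniatin B positive control; higher means more Nile Red kept so more efflux inhibition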
RPL19A TOR yeast = RPL19A-GFP expression modulators in yeast, primary screen, cell-based, S. cerevisiae, multiplex flow cytometry, MLPCN | S. cerevisiae RPL19A-GFP strain, 3 h; stronger effect = lower value | hit rate 0.3% among 330,000 | percent response vs DMSO, % at 10 µM | AID 2025, 2009;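 active means percent response vs DMSO below 50%; inconclusive means fewer than 70 events counted for the yeast strain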;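 further: median channel GFP fluorescence of the barcoded RPL19A-GFP strain; ratio of sample median GFP to plate DMSO average so 100% = DMSO; lower means less RPL19A-GFP as with rapamycin TOR inhibition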
CIT2 TOR yeast = modulators of CIT2-GFP expression in yeast, primary screen, S. cerevisiae, GFP fusion, multiplex flow cytometry, MLPCN library; S. cerevisiae CIT2-GFP strain, 3 h; 100 means same as DMSO wells; GFP response vs DMSO, % at 10 µM; hit rate 0.065% among 320,000; AID 2029, 2009;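 active means GFP response relative to DMSO above a set limit, near the screen mean plus 3 SD, cut at about 150% in these data; inconclusive means Fewer than 70 cells measured for a yeast strain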;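 further: ratio of well median GFP fluorescence to mean of DMSO wells on the plate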
LAP4 TOR yeast = modulators of LAP4-GFP expression in yeast, primary screen, S. cerevisiae, multiplex flow cytometry, MLPCN library; 3 h; median GFP as percent of DMSO wells; AID 2023, 2009; hit rate 0.34% among 320,000; GFP response vs DMSO, % at 10 µM;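 active means GFP response vs DMSO above a set limit, about the screen mean plus 3 SD, cut at about 150% in these data; inconclusive means under 70 cell events counted for the yeast strain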
* = called active by the depositor; ? = inconclusive; + = active, no number; [ ] = dose if it differs, or a comment.

SMILES	AGP1-GFP MLPCN	MEP2 TOR yeast	Efflux pump inh	RPL19A TOR yeast	CIT2 TOR yeast	LAP4 TOR yeast
Cc1ccc2nc(SCCCCOc3ccccc3)[nH]c2c1	89	102	0	95	80	104
Cc1ccccc1CNC(=O)C1CCN(c2nnc(N3CCCC3=O)s2)CC1	107	98	0	100	120	108
CC1(C)Cc2c(cnn2-c2ccccc2)C(NC(=O)CCN2CCCCO2)C1 (stereo not given)	96	98	0	94	94	87
O=C(Nc1ccccc1C(F)(F)F)c1cc2ccccc2o1	95	103	0	102	102	88
Cc1ccc(S(=O)(=O)N2[C@@H](c3ccc(Br)cc3)C(C(=O)O)=C[C@H]2C(C)(C)C)cc1	84	86	0	87	80	84
C1=C(c2cc3ccccc3cn2)CCCC1	104	117	0	100	100	121
O=S(=O)(c1cccc(S(=O)(=O)N2CCOCC2)c1)N1CCCCC1	?	279*[may fluoresce violet]	0	40*[may fluoresce violet]	?	84
Cc1cc(C)c(-c2noc(C(=O)OC(C)(C)C)c2C(=O)OC(C)(C)C)c(C)c1	93	99	0	96	95	95
CC(NC(=O)C12CC3CC(CC(C3)C1)C2)C(=O)NN=Cc1ccc([N+](=O)[O-])o1 (stereo not given)	96	106	0	100	99	107
COc1ccc(Cc2nnc(NC(=O)c3ccccc3F)s2)cc1	155*	914*	0	74	141	294*
O=C(CN(Cc1ccccc1Cl)C(=O)c1csnn1)NCc1ccccc1	22	283*[may fluoresce violet]	0	98	?	74
COC(=O)[C@@H](NC(=O)N1CCN(C(=O)C2COc3ccccc3O2)CC1)C(C)C (stereo not given in full)	?	172	0	19*[may fluoresce violet]	?	84
N=c1c(C(=O)NC2CCCCC2)cc2c(=O)n3ccccc3nc2n1CC1CCCO1 (stereo not given)	?	?	0	44*[may fluoresce violet]	?	?
CC(NC(=O)c1ccccc1)c1nc2ccccc2n1Cc1ccccc1F (stereo not given)	?	293*[may fluoresce violet]	0	16*[may fluoresce violet]	?	71
CN1CCN(S(=O)(=O)c2ccc(NC(=O)C3CCCCC3)cc2)CC1	99	102	0	97	101	100
CCCCN(C(=O)CCC(=O)Nc1cc(C)on1)C(C(=O)NC1CCCC1)c1ccc(OCC)cc1 (stereo not given)	101	105	0	103	98	92
Cc1c(OC(C)C(=O)NCCCN2CCOCC2)ccc2c1oc(=O)c1ccccc12 (stereo not given)	?	162	0	26*[may fluoresce violet]	?	91
CCCC(c1nnnn1CS(=O)(=O)c1ccc(C)cc1)N1CCC(C(N)=O)CC1 (stereo not given)	?	224*[may fluoresce violet]	-1	56	?	78
CCC(CC)NC(=O)Cc1ccc(F)cc1	251*[may fluoresce green]	+[may fluoresce green]	0	267	+[may fluoresce green]	921*[may fluoresce green]
CCN(CC)S(=O)(=O)c1ccc2c(c1)c(=O)c(C(=O)N1CCN(c3ccccn3)CC1)cn2C	?	211*[may fluoresce violet]	0	58	?	74
CC(=O)n1cc(/C=N/NC(=O)c2ccccc2O)c2ccccc21	103	107	0	99	101	107
CCOC(=O)C(=O)c1cn(C2OCC(OC(C)=O)C(OC(C)=O)C2OC(C)=O)c2ccccc12 (stereo not given)	20	174	0	43*[may fluoresce violet]	?	92
O=C(NCCCN1CCOCC1)c1cc2c([nH]c3ccccc32)c(-c2cccc(Br)c2)n1	48	344*[may fluoresce violet]	0	19*[may fluoresce violet]	?	100
CCCCn1c(N)c(N(CC)C(=O)c2cc(CC)c(C)s2)c(=O)[nH]c1=O	101	94	0	94	92	114
CN(C)c1nc(/C=C(\C#N)C(N)=O)c(Cl)n1-c1ccc(F)cc1	106	100	0	103	103	95
